According to PubChem BioAssay (Tox21):
Results filed as inconclusive are left out. A call without a number means that no potency is given here. Active and inactive are the calls of the source. The call rests on the fitted dose curve.
Potency means the concentration at half of the fitted maximal effect.

What follows are compounds tested against Thyrotropin receptor (Homo sapiens) (UniProt P16473) (assay: qHTS assay to identify small molecule antagonists of the thyroid stimulating hormone receptor (TSHR) signaling pathway (AID 1259385; further: nearly all actives have a fitted effect of over 20% in size)). Details: TSHR-HEK293 cAMP HTRF, TSH-stimulated antagonist mode; series mostly up to 92.4 µM.
Thyrotropin receptor (Homo sapiens), sequence (P16473 whole entry, looked up): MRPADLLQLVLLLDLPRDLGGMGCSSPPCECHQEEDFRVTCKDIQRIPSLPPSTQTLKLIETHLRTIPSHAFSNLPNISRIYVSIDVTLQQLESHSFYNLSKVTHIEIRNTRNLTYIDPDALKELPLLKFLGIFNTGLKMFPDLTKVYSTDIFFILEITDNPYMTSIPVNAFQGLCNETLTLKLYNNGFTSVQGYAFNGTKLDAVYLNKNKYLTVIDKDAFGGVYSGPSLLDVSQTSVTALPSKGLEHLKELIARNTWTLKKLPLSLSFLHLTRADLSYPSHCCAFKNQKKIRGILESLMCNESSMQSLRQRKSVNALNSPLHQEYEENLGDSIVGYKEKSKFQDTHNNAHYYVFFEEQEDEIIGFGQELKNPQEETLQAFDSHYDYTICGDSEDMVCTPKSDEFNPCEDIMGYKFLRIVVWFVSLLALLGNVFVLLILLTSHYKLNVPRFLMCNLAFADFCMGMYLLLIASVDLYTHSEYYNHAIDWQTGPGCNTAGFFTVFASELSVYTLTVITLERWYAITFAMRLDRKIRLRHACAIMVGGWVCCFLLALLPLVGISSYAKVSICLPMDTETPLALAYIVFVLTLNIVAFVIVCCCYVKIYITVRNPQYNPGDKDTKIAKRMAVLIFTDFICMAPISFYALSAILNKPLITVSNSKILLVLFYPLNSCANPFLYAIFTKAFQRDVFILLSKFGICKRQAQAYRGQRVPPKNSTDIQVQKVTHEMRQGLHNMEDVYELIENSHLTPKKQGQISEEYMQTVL
Source text: U.S. Tox21 Program National Center for Advancing Translational Sciences [NCATS] NIH Chemical Genomics Center [NCGC] U.S. Environmental Protection Agency [EPA] National Institutes of Environmental Health Sciences [NIEHS] National Toxicology Program [NTP] U.S. Food and Drug Administration [FDA] Tox21 Assay Overview: TSHR is the receptor for thyrotropin (thyroid stimulating hormone or TSH), a member of the glycoprotein hormone family. TSH is released by the anterior pituitary gland and is the main regulator of thyroid gland growth and development. Upon binding circulating thyrotropin, a G-protein signal cascade activates adenylyl cyclase and […] cAMP concentration is increased. cAMP is a key second messenger involved extensively in cellular signal transduction pathways associated with the majority of G-protein coupled receptors (GPCRs). The activation of these GPCRs by neurotransmitters, lipids, nucleotides, peptides and hormones results in the activation or the inhibition of plasma membrane-bound adenylate cyclase through heterotrimeric G-proteins. A cell-based TSHR assay can be used to screen chemical compounds that modulate TSHR either in agonist or antagonist mode.
Tox21 Assay Protocol Summary: TSHR-Hek293 cells were dispensed at 800 cells/4uL/well in 1536-well white plates using a Multidrop dispenser. After the assay plates were incubated at a 37C/5% CO2 incubator for 18 hrs, 23 nL of compounds dissolved in DMSO, positive controls or DMSO only was transferred to the assay plate by a pin tool, followed by 1 ul medium containing Ro20-1724. For the antagonist mode screening, 1 uL of TSH was added on the top of the cell/compound mixtures to achieve a final agonist concentration of 1.5 ng/mL. After 30 min of incubation at room temperature, 2.5 ul/well of cAMP-d2 and 2.5 ul/well of anti-cAMP-cryptate were added respectively into the assay plates using a Flying Reagent Dispenser. The plates were incubated at room temperature for 1 hr. The fluorescence intensity in the plates was measured using an Envision plate reader. Each test compound was measured at 15 concentrations and in triplicates.
With `COc1ccc(OC(=O)N(CC(=O)O)Cc2ccc(OCCc3nc(-c4ccccc4)oc3C)cc2)cc1` the Potency was “inactive”. For `COc1ccccc1Oc1c(NS(=O)(=O)c2ccc(C(C)(C)C)cc2)nc(-c2ncccn2)nc1OCCO`, the Potency was “inactive”. For `CCOC(=O)c1ccc(C#Cc2ccc3c(c2)C(C)(C)CCS3)nc1`, the Potency was “inactive”. `CN1C[C@H](C(=O)N[C@]2(C)O[C@@]3(O)[C@@H]4CCCN4C(=O)[C@H](Cc4ccccc4)N3C2=O)C[C@@H]2c3cccc4[nH]cc(c34)C[C@H]21` was tested, and the Potency was 11.9 µM (active). With `CCOC(=O)c1ccccc1C(=C1C=C(Br)C(=O)C(Br)=C1)c1cc(Br)c(O)c(Br)c1` the Potency was “inactive”. In the case of `CN1C(=O)N(c2ccccc2Br)Cc2cnc(Nc3ccc4c(c3)OCC(CO)O4)nc21` (stereo not given), the Potency is reported as “inactive”. With `O=C(/C=C/c1ccccc1)OCCc1ccccc1` the Potency was 68.6 µM (active). For `Oc1cccc(Nc2ccccc2)c1`, the Potency was “inactive”. With `CCC(C)COC(=O)CC(C)C` (stereo not given) the Potency was “inactive”. In the case of `CC(C)c1nc(CN(C)C(=O)N[C@H](C(=O)N[C@@H](Cc2ccccc2)C[C@H](O)[C@H](Cc2ccccc2)NC(=O)OCc2cncs2)C(C)C)cs1`, the Potency is reported as “inactive”. `CO[C@]1(NC(=O)CSC(F)F)C(=O)N2C(C(=O)O)=C(CSc3nnnn3CCO)CO[C@H]21` was tested, and the Potency was “inactive”. `CCCCCCCCC(CCCCCC)C(=O)O` (stereo not given) was tested, and the Potency was “inactive”. For `Cc1ccc2c(Br)cc(Br)c(O)c2n1`, the Potency was “inactive”. In the case of `CCC(OCCCOC)OC(C)=O` (stereo not given), the Potency is reported as “inactive”. `O=C=Nc1ccc(Cl)c(Cl)c1` was tested, and the Potency was “inactive”. In the case of `CN1CCCC(CC2c3ccccc3Sc3ccccc32)C1` (stereo not given), the Potency is reported as 29.8 µM (active). With `CCc1ccccc1` the Potency was “inactive”. In the case of `CCC1CO1` (stereo not given), the Potency is reported as “inactive”. With `CCCCOc1ccc(OCCCN2CCOCC2)cc1` the Potency was “inactive”. For `COC(=O)CCS`, the Potency was “inactive”. `COc1cc(C(=O)NCCCCCC(=O)O)cc(OC)c1OC` was tested, and the Potency was “inactive”. In the case of `C[C@H]1C[C@H](O)c2ccsc2S1(=O)=O`, the Potency is reported as “inactive”. With `CN(C)CCN1C(=O)c2ccccc2N(C)c2ccccc21` the Potency was “inactive”. For `Nc1ncnc2c1ncn2[C@H]1CC[C@@H](CO)O1`, the Potency was “inactive”. In the case of `O=C(O)CCc1nc(-c2ccccc2)c(-c2ccccc2)o1`, the Potency is reported as “inactive”. With `C[C@]1(Cn2ccnn2)[C@H](C(=O)O)N2C(=O)C[C@H]2S1(=O)=O` the Potency was “inactive”. `CC(=O)OCC(=O)NCCCOc1cccc(CN2CCCCC2)c1` was tested, and the Potency was “inactive”. `CC1=Nc2ccc3ccccc3c2C1(C)C` was tested, and the Potency was “inactive”. In the case of `C=C1CCC2CC1C2(C)C` (stereo not given), the Potency is reported as “inactive”. In the case of `c1ccc2c(c1)CCc1ccccc1N2`, the Potency is reported as “inactive”. For `Nc1nnc(-c2ccc([N+](=O)[O-])o2)o1`, the Potency was “inactive”. For `C=C1C[C@@]23CC[C@H]4[C@@](C)(CCC[C@@]4(C)C(=O)O[C@@H]4O[C@H](CO)[C@@H](O)[C@H](O)[C@H]4O)[C@@H]2CC[C@]1(O[C@@H]1O[C@H](CO)[C@@H](O)[C@H](O[C@@H]2O[C@H](CO)[C@@H](O)[C@H](O)[C@H]2O)[C@H]1O[C@@H]1O[C@H](CO)[C@@H](O)[C@H](O)[C@H]1O)C3`, the Potency was “inactive”. `CCCCCCC(C)(C)C(=O)O` was tested, and the Potency was “inactive”. In the case of `NNC(=O)CP(=O)(c1ccccc1)c1ccccc1`, the Potency is reported as “inactive”. For `C=CCc1ccccc1OCC(O)CNC(C)C` (stereo not given), the Potency was “inactive”. `Oc1ccc(Cl)c2cccnc12` was tested, and the Potency was “inactive”. With `O=C(/C=C/c1ccc(O)c(O)c1)O[C@@H]1C[C@@](OC(=O)/C=C/c2ccc(O)c(O)c2)(C(=O)O)C[C@@H](O)[C@@H]1O` the Potency was “inactive”. In the case of `C1C[C@@H]2[C@H]3CC[C@H](C3)[C@@H]2C1`, the Potency is reported as “inactive”. `CCCCCCCCOc1ccc(C(=O)O)cc1` was tested, and the Potency was “inactive”. For `CC(=O)OCC[N+](C)(C)C`, the Potency was “inactive”.
